Measured values as given in PubChem BioAssay AID1159580 (chemical genetic matrix, 2015).
Out of some 5,500 compounds screened, about 2,000 (36%) were called active. Not shown: some 18% with an inconclusive outcome. No stated cut-off is given here; in the data, active means normalized growth mostly below about 0.91 (no sharp cut-off); inconclusive means no clear call, values can overlap the other calls; inactive means mostly above about 0.92. This is one part of the list.

Test: chemical genetic growth profiling, strain panel (AID 1159580);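 further: tested at 20 µM; growth read once vehicle control cultures reached saturation at 30 °C; 1 = growth at the plate median or of vehicle wells; lower values mean less growth of the strain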
Details: growth OD

Measured: normalized growth

CC(=O)NCc1c(I)c(NC(C)=O)c(I)c(C(=O)O)c1I
inactive: S. cerevisiae deletion strains, locus YJR075W, strain HOC1, hits give low values 1.01 | S. cerevisiae deletion strains, locus YKL009W, strain mrt4, hits give low values 1.1 | S. cerevisiae deletion strains, locus YKL068W, hits give low values 0.977 | S. cerevisiae deletion strains, locus YKL085W, strain MDH1 (second series), hits give low values 1.01 | S. cerevisiae deletion strains, locus YKL085W, strain MDH1, hits give low values 1.01 | S. cerevisiae deletion strains, locus YKL160W, strain elf1, hits give low values 0.981 | S. cerevisiae deletion strains, locus YKL190W, strain CNB1, hits give low values 0.997 | S. cerevisiae deletion strains, locus YKR001C, strain vps1, hits give low values 1 | S. cerevisiae deletion strains, locus YKR026C, strain gcn3, hits give low values 0.994 | S. cerevisiae deletion strains, locus YKR091W, strain srl3, hits give low values 0.998 | S. cerevisiae deletion strains, locus YLL001W, strain dnm1, hits give low values 0.999 | S. cerevisiae deletion strains, locus YLL026W, hits give low values 0.991 | S. cerevisiae deletion strains, locus YLL041C, strain sdh2, hits give low values 0.995 | S. cerevisiae deletion strains, locus YLR027C, strain aat2, hits give low values 1 | S. cerevisiae deletion strains, locus YLR039C, strain RIC1, hits give low values 1 | S. cerevisiae deletion strains, locus YLR058C, strain SHM2, hits give low values 0.999 | S. cerevisiae deletion strains, locus YLR102C, strain apc9, hits give low values 0.993 | S. cerevisiae deletion strains, locus YLR113W, strain HOG1, hits give low values 1.02 | S. cerevisiae deletion strains, locus YLR221C, strain rsa3, hits give low values 0.992 | S. cerevisiae deletion strains, locus YLR258W, strain gsy2, hits give low values 1 | S. cerevisiae deletion strains, locus YLR262C, strain YPT6 (second series), hits give low values 1 | S. cerevisiae deletion strains, locus YLR262C, strain YPT6, hits give low values 0.991 | S. cerevisiae deletion strains, locus YLR268W, strain sec22, hits give low values 0.97 | S. cerevisiae deletion strains, locus YLR320W, strain mms22, hits give low values 0.978 | S. cerevisiae deletion strains, locus YLR330W, strain CHS5, hits give low values 0.992 | S. cerevisiae deletion strains, locus YLR342W, strain FKS1 (second series), hits give low values 1.04 | S. cerevisiae deletion strains, locus YLR342W, strain FKS1, hits give low values 0.999 | S. cerevisiae deletion strains, locus YLR357W, strain rsc2, hits give low values 1.01 | S. cerevisiae deletion strains, locus YLR370C, strain arc18, hits give low values 1 | S. cerevisiae deletion strains, locus YLR371W, strain rom2, hits give low values 0.99 | S. cerevisiae deletion strains, locus YLR384C, strain iki3, hits give low values 0.987 | S. cerevisiae deletion strains, locus YLR418C, strain cdc73, hits give low values 1.02 | S. cerevisiae deletion strains, locus YML016C, strain PPZ1, hits give low values 1 | S. cerevisiae deletion strains, locus YML032C, strain rad52, hits give low values 0.998 | S. cerevisiae deletion strains, locus YML120C, strain ndi1, hits give low values 0.994 | S. cerevisiae deletion strains, locus YML124C, strain tub3, hits give low values 1 | S. cerevisiae deletion strains, locus YMR058W, strain fet3, hits give low values 0.995 | S. cerevisiae deletion strains, locus YMR078C, strain ctf18, hits give low values 0.984 | S. cerevisiae deletion strains, locus YMR125W, strain sto1, hits give low values 1.02 | S. cerevisiae deletion strains, locus YMR129W, hits give low values 1 | S. cerevisiae deletion strains, locus YMR205C, strain PFK2, hits give low values 1.01 | S. cerevisiae deletion strains, locus YMR223W, strain ubp8, hits give low values 1.02 | S. cerevisiae deletion strains, locus YMR231W, strain pep5, hits give low values 0.991 | S. cerevisiae deletion strains, locus YMR263W, strain SAP30, hits give low values 0.987 | S. cerevisiae deletion strains, locus YMR307W, strain GAS1, hits give low values 1.08 | S. cerevisiae deletion strains, locus YNL067W, strain RPL9B, hits give low values 0.987 | S. cerevisiae deletion strains, locus YNL071W, strain lat1, hits give low values 1 | S. cerevisiae deletion strains, locus YNL128W, strain TEP1, hits give low values 0.988 | S. cerevisiae deletion strains, locus YNL153C, strain GIM3, hits give low values 0.999 | S. cerevisiae deletion strains, locus YNL183C, strain NPR1, hits give low values 0.963 | S. cerevisiae deletion strains, locus YNL209W, strain ssb2, hits give low values 1 | S. cerevisiae deletion strains, locus YNL233W, strain BNI4, hits give low values 1.01 | S. cerevisiae deletion strains, locus YNL248C, strain rpa49, hits give low values 0.996 | S. cerevisiae deletion strains, locus YNL250W, strain rad50, hits give low values 0.99 | S. cerevisiae deletion strains, locus YNL271C, strain bni1, hits give low values 0.989 | S. cerevisiae deletion strains, locus YNL298W, strain CLA4, hits give low values 0.995 | S. cerevisiae deletion strains, locus YNL307C, strain MCK1, hits give low values 0.997 | S. cerevisiae deletion strains, locus YNL322C, strain KRE1 (second series), hits give low values 0.989 | S. cerevisiae deletion strains, locus YNL322C, strain KRE1, hits give low values 0.994 | S. cerevisiae deletion strains, locus YNR049C, strain mso1, hits give low values 0.996 | S. cerevisiae deletion strains, locus YNR052C, strain pop2, hits give low values 0.978 | S. cerevisiae deletion strains, locus YOL006C, strain TOP1, hits give low values 0.981 | S. cerevisiae deletion strains, locus YOL012C, strain htz1 0.964 | S. cerevisiae deletion strains, locus YOL147C, strain pex11, hits give low values 0.995 | S. cerevisiae deletion strains, locus YOR001W, strain rrp6, hits give low values 1.01 | S. cerevisiae deletion strains, locus YOR061W, strain CKA2, hits give low values 1 | S. cerevisiae deletion strains, locus YOR069W, strain VPS5, hits give low values 0.998 | S. cerevisiae deletion strains, locus YOR070C, strain gyp1, hits give low values 0.998 | S. cerevisiae deletion strains, locus YOR080W, strain dia2, hits give low values 0.995 | S. cerevisiae deletion strains, locus YOR083W, strain WHI5, hits give low values 0.983 | S. cerevisiae deletion strains, locus YOR106W, strain vam3, hits give low values 0.979 | S. cerevisiae deletion strains, locus YOR136W, strain idh2, hits give low values 0.999 | S. cerevisiae deletion strains, locus YOR144C, strain elg1, hits give low values 0.984 | S. cerevisiae deletion strains, locus YOR184W, strain ser1, hits give low values 0.995 | S. cerevisiae deletion strains, locus YOR231W, strain MKK1, hits give low values 1.03 | S. cerevisiae deletion strains, locus YOR265W, strain rbl2, hits give low values 0.994 | S. cerevisiae deletion strains, locus YOR270C, strain vph1, hits give low values 1.02 | S. cerevisiae deletion strains, locus YOR290C, strain snf2, hits give low values 1.01 | S. cerevisiae deletion strains, locus YOR316C, strain cot1, hits give low values 0.986 | S. cerevisiae deletion strains, locus YPL051W, strain arl3, hits give low values 0.997 | S. cerevisiae deletion strains, locus YPL055C, strain LGE1, hits give low values 0.984 | S. cerevisiae deletion strains, locus YPL078C, strain atp4, hits give low values 1 | S. cerevisiae deletion strains, locus YPL106C, strain sse1, hits give low values 0.993 | S. cerevisiae deletion strains, locus YPL240C, strain hsp82, hits give low values 0.98 | S. cerevisiae deletion strains, locus YPL241C, strain CIN2, hits give low values 1 | S. cerevisiae deletion strains, locus YPL256C, strain CLN2, hits give low values 1.01 | S. cerevisiae deletion strains, locus YPR119W, strain clb2, hits give low values 0.999 | S. cerevisiae deletion strains, locus YPR141C, strain kar3, hits give low values 0.986 | S. cerevisiae deletion strains, locus YPR163C, strain tif3, hits give low values 1 | S. cerevisiae deletion strains, locus YPR167C, strain met16, hits give low values 0.985 | S. cerevisiae deletion strains, strain wtn01, hits give low values 0.989 | S. cerevisiae strains, strain wild type, hits give low values 1
